Measurements taken from ChEMBL document CHEMBL5308504, “Tm Shift (DSF) assay results for EUbOPEN Chemogenomics Library” (2023).

Each compound was assayed against Bromodomain-containing protein 4 (Homo sapiens) (UniProt O60885). Conditions: Compound concentration 20.0 uM, Protein concentration 2.0 uM, Result type QC Liability.
`CCC(=O)O[C@@H](OP(=O)(CCCCc1ccccc1)CC(=O)N1C[C@H](C2CCCCC2)C[C@H]1C(=O)O)C(C)C` (stereo not given in full) gave a ΔTm of -0.8 °C.
In the case of `Cc1nnc2n1-c1sc(CCC(=O)N3CCOCC3)cc1C(c1ccccc1Cl)=NC2`, the ΔTm is reported as -0.19 °C.
Compound `Cn1ncc(-c2nc(N[C@H]3CC[C@H](N)CC3)ncc2Cl)c1CC1CC1` has a ΔTm of -0.39 °C.
`Cc1nnc2n1-c1sc3c(c1C(c1ccccc1Cl)=NC2)CC(C(=O)N1CCOCC1)C3` (stereo not given) gave a ΔTm of 0.62 °C.
`Cc1nnc2n1-c1sc3c(c1C(c1ccccc1Cl)=NC2)C[C@H](C(=O)N1CCOCC1)C3` was tested, and the ΔTm was -0.46 °C.
`C=CC(=O)Nc1cc(-c2nn(C3CCC(N4CCN(C(C)=O)CC4)CC3)c3ncnc(N)c23)ccc1Oc1ccccc1` (stereo not given) was tested, and the ΔTm was -0.22 °C.
With `C[C@@H](CO)CCC[C@@H](C)[C@H]1CC[C@H]2[C@@H]3CC=C4C[C@@H](O)CC[C@]4(C)[C@H]3CC[C@]12C` the ΔTm was -3.47 °C.
With `Cc1ccc2c(N)c(C(=O)NC3CCc4cc(N5CC6CCC(C5)N6)ccc4C3)sc2n1` (stereo not given) the ΔTm was -0.53 °C.
`CO[C@H](C)CN1CC[C@]2(C)c3cccc(O)c3C[C@H]1C2(C)C` was tested, and the ΔTm was -1.2 °C.
`C[C@@H]1CC[C@@]2(OC1)O[C@H]1[C@@H](O)[C@H]3[C@@H]4CC[C@H]5C[C@@H](O[C@@H]6O[C@H](CO)[C@H](O[C@@H]7O[C@H](CO)C(O)[C@H](O[C@@H]8OC[C@@H](O)[C@H](O)[C@H]8O)[C@H]7O[C@@H]7O[C@H](CO)[C@H](O)[C@H](O[C@@H]8O[C@H](CO)[C@@H](O)[C@H](O)[C@H]8O)[C@H]7O)[C@H](O)[C@H]6O)[C@H](O)C[C@]5(C)[C@H]4CC[C@]3(C)[C@H]1[C@@H]2C` (stereo not given in full) was tested, and the ΔTm was -1.87 °C.
Compound `CS(=O)(=O)c1ccc(-c2cnc(N)c(C(=O)Nc3ccccc3)n2)cc1` has a ΔTm of 0.79 °C.
For `OCC1OC(n2cnc3cc(Cl)c(Cl)cc32)C(O)C1O` (stereo not given), the ΔTm was 0.7 °C.
Compound `CC[C@H]1[C@@H](O)[C@@H]2[C@H](CC[C@]3(C)[C@@H]([C@H](C)CCC(=O)O)CC[C@@H]23)[C@@]2(C)CC[C@@H](O)C[C@@H]12` has a ΔTm of -3.05 °C.
In the case of `C[C@H](CCC(=O)O)[C@H]1CC[C@H]2[C@@H]3[C@@H](O)C[C@@H]4C[C@H](O)CC[C@]4(C)[C@H]3CC[C@]12C`, the ΔTm is reported as -2.97 °C.
`C[C@@H](CN1CC[C@@]2(C)c3cccc(O)c3C[C@@H]1C2(C)C)OCc1ccccc1` was tested, and the ΔTm was -0.17 °C.
In the case of `C=CC(=O)Nc1ccc2[nH]c(=O)n(C3CCN(Cc4ccc(-c5ccc6c(c5)NC(=O)CO6)cc4)CC3)c2c1`, the ΔTm is reported as 0.27 °C.
In the case of `C=C[C@@]12CCc3cc(O)ccc3[C@H]1CC[C@@]1(C)[C@H]2CC[C@@H]1O`, the ΔTm is reported as 0.82 °C.
In the case of `COP(=O)(CCC(N)C(=O)O)Oc1cccc(CC(=O)O)c1` (stereo not given), the ΔTm is reported as -0.52 °C.
`CCCn1cc(-c2cc(C3C(=O)N(CC)c4ccc(C(F)(F)F)cc4N(c4ccccc4)C3=O)cc(OC)c2O)cn1` (stereo not given) was tested, and the ΔTm was 1.56 °C.
`CNc1nc(-c2cc(C(=O)N3CCN(Cc4ccc(Cl)cc4)CC3)c(Cl)cn2)cs1` gave a ΔTm of 0.71 °C.
Work on `CCN1C(=O)C(c2cccc(C(=O)O)c2)C(=O)N(c2ccccc2)c2cc(C(F)(F)F)ccc21` (stereo not given) yielded a ΔTm of -0.84 °C.
Work on `COc1ccc(-n2nc(C(F)(F)F)cc2-c2ccc(Cl)cc2)cc1` yielded a ΔTm of -1.21 °C.
Work on `C=CC(=O)N1CCC[C@@H](n2nc(-c3ccc(Oc4ccccc4)cc3)c3c(N)ncnc32)C1` yielded a ΔTm of -4.44 °C.
`COc1nc2ccc([C@@](O)(c3ccc(Cl)cc3)c3cncn3C)cc2c(Cl)c1Cc1ccc(-n2cccn2)cc1` was tested, and the ΔTm was -0.83 °C.
Compound `Cc1nnc2n1-c1sc3c(c1C(c1ccccc1Cl)=NC2)C[C@@H](C(=O)N1CCOCC1)C3` has a ΔTm of 1.2 °C.
`CN1CCN(C(=O)Cc2ccc(N/C(=C3\C(=O)Nc4cc(Cl)ccc43)c3ccccc3)cc2)CC1` gave a ΔTm of -3.18 °C.
`C[C@]12CC[C@@H]3c4ccc(C(N)=O)cc4CC[C@H]3[C@@H]1CC=C2c1cncc(F)c1` was tested, and the ΔTm was 0 °C.
With `O=C1CCC(N2Cc3cc(CNC(=O)C(F)(F)c4ccc(Cl)cc4)ccc3C2=O)C(=O)N1` (stereo not given) the ΔTm was -1.23 °C.
For `O=C(NCCN1CCC2(CC1)C(=O)NCN2c1cccc(F)c1)c1ccc2ccccc2c1`, the ΔTm was -0.54 °C.
`N[C@H](C(=O)O)[C@@H]1CC(Cl)=NO1` gave a ΔTm of -0.13 °C.
`CCN(CC)CCO[C@H]1CC[C@@]2(C)C(=CC[C@@H]3[C@@H]2CC[C@]2(C)C(=O)CC[C@@H]32)C1` was tested, and the ΔTm was -1.53 °C.
In the case of `Cc1cc(Cl)ccc1S(=O)(=O)NC[C@H]1C2CCC(CC2)[C@@H]1/C=C\CCCC(=O)O`, the ΔTm is reported as -1.69 °C.
`CO[C@H](C)CN1CC[C@@]2(C)c3ccc(O)cc3C[C@@H]1C2(C)C` gave a ΔTm of -0.17 °C.
`CCOP(=O)(OCC)C(=Cc1cc(C(C)(C)C)c(O)c(C(C)(C)C)c1)P(=O)(OCC)OCC` gave a ΔTm of -3.19 °C.
With `COc1ccc(OC(=O)N(CC(=O)O)Cc2ccc(OCCc3nc(-c4ccccc4)oc3C)cc2)cc1` the ΔTm was -4.38 °C.
Compound `CN(C(=O)CCOCCOCCOCCOCCNc1cccc2c1C(=O)N(C1CCC(=O)NC1=O)C2=O)[C@H]1CC[C@@]2(C)[C@@H](CC[C@@H]3[C@@H]2CC[C@]2(C)[C@@H](c4ccc5ccncc5c4)CC[C@@H]32)C1` (stereo not given in full) has a ΔTm of -2.19 °C.
For `CO[C@@H](C)CN1CC[C@]2(C)c3cc(O)ccc3C[C@H]1C2(C)C`, the ΔTm was -1.9 °C.
Work on `CNC(=O)c1cc(C(=O)NC2CC2)cn(Cc2ccccc2)c1=O` yielded a ΔTm of -1.08 °C.
`C[C@H](CCC(=O)O)[C@H]1CC[C@H]2[C@@H]3CC[C@@H]4C[C@H](O)CC[C@]4(C)[C@H]3CC[C@]12C` showed a ΔTm of -7.72 °C.
Compound `Clc1ccccc1C(c1ccccc1)(c1ccccc1)n1cccn1` has a ΔTm of -0.07 °C.
